What all share (conditions): mRNA level, 48 h; actives raise or lower the signal
Read-out in assay [1]: Apoptosis regulator Bcl-2 (Homo sapiens) (UniProt P10415)
As to the kind of experiment: LTEA_HepaRG_BCL2: Life Technologies and Expression Analysis (LTEA) Assay for Bcl-2 gene using HepaRG (AID 2283475). An outline of the steps:
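Differentiated human HepaRG cells in serum-free induction medium exposed 48 h, in duplicate, to 8-point half-log series from 100 uM in 0.5% DMSO. BCL2 mRNA by qRT-PCR (TaqMan/Fluidigm), normalized to ACTB, GAPDH, POLR2A; bidirectional fit against DMSO.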

Read-out in assay [2]: Bcl-2 (BID) gene, BID (gene 637)
As to the kind of experiment: LTEA_HepaRG_BID: Life Technologies and Expression Analysis (LTEA) Assay for Bcl-2 (BID) gene using HepaRG (AID 2283476). In a few lines:
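Gene expression by qRT-PCR in HepaRG cells after 48 h exposure, duplicate wells, eight half-log concentrations topping at 100 uM in 0.5% DMSO. Normalized to ACTB, GAPDH, POLR2A; bidirectional fitting relative to DMSO.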

Read-out in assay [3]: Caspase-3 (Homo sapiens) (UniProt P42574)
Put plainly: LTEA_HepaRG_CASP3: Life Technologies and Expression Analysis (LTEA) Assay for cysteine-aspartic acid protease (CASP3) using HepaRG (AID 2283477). In a few lines: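 Differentiated HepaRG cells, plated 48 h, were treated in duplicate in serum-free induction medium for 48 h with eight half-log concentrations up to 100 uM in 0.5% DMSO. CASP3 mRNA measured by qRT-PCR, normalized to ACTB, GAPDH, POLR2A.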

Read-out in assay [4]: Cytochrome P450 (CYP1A2), CYP1A2 (gene 1544)
As to the kind of experiment: LTEA_HepaRG_CYP1A2: Life Technologies and Expression Analysis (LTEA) Assay for Cytochrome P450 (CYP1A2) using HepaRG (AID 2283479). In a few lines:
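Differentiated human HepaRG cells in serum-free induction medium exposed 48 hours in duplicate to 8 half-log concentrations from 100 uM, 0.5% DMSO. CYP1A2 mRNA quantified by qRT-PCR, normalized to ACTB, GAPDH and POLR2A; bidirectional fitting versus DMSO.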

Read-out in assay [5]: cysteine-aspartic acid protease (CASP8), CASP8 (gene 841)
As to the kind of experiment: LTEA_HepaRG_CASP8: Life Technologies and Expression Analysis (LTEA) Assay for cysteine-aspartic acid protease (CASP8) using HepaRG (AID 2283480). An outline of the steps:
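HepaRG, 48 h exposure, duplicate wells; 8 conc, half-log from 100 uM, 0.5% DMSO. Serum-free induction medium. CASP8 mRNA by TaqMan qRT-PCR, norm. ACTB/GAPDH/POLR2A; gain/loss fitted vs DMSO.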

Read-out in assay [6]: Cytochrome P450 (CYP2B6), CYP2B6 (gene 1555)
Put plainly: LTEA_HepaRG_CYP2B6: Life Technologies and Expression Analysis (LTEA) Assay for Cytochrome P450 (CYP2B6) using HepaRG (AID 2283481). An outline of the steps:
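Differentiated human HepaRG cells in serum-free induction medium, dosed in duplicate for 48 h over 8 half-log concentrations topping at 100 uM (0.5% DMSO). CYP2B6 mRNA measured by TaqMan qRT-PCR, normalized to ACTB, GAPDH, POLR2A; bidirectional fit versus DMSO.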

Read-out in assay [7]: Cytochrome P450 2C19 (Homo sapiens) (UniProt P33261)
Put plainly: LTEA_HepaRG_CYP2C19: Life Technologies and Expression Analysis (LTEA) Assay for CYP2C19 using HepaRG (AID 2283482). An outline of the steps: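 Differentiated HepaRG cells in serum-free induction medium exposed 48 h in duplicate, 8 concentrations from 100 uM by half-log steps in 0.5% DMSO. CYP2C19 mRNA measured by TaqMan qRT-PCR, normalized to ACTB, GAPDH, POLR2A. Bidirectional fit versus DMSO.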

Read-out in assay [8]: CYP2C8 (gene 1558)
As to the kind of experiment: LTEA_HepaRG_CYP2C8: Life Technologies and Expression Analysis (LTEA) Assay for CYP2C8 using HepaRG (AID 2283483). In a few lines: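 CYP2C8 mRNA induction or loss, by qRT-PCR normalized to ACTB/GAPDH/POLR2A, is read in HepaRG cells after 48 h treatment. Concentrations run from 100 uM down in half-log dilutions, with 0.5% DMSO as vehicle and baseline.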

Read-out in assay [9]: CYP2C9 (gene 1559)
As to the kind of experiment: LTEA_HepaRG_CYP2C9: Life Technologies and Expression Analysis (LTEA) Assay for CYP2C9 using HepaRG (AID 2283484). In a few lines:
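Cells plated 48 h, switched to serum-free induction medium, then treated in duplicate for 48 h at eight concentrations (max 100 uM, 0.5% DMSO). RNA then analysed by qRT-PCR for CYP2C9; curves fitted in both directions relative to DMSO.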

Read-out in assay [10]: CYP4A11 (gene 1579)
Put plainly: LTEA_HepaRG_CYP4A11: Life Technologies and Expression Analysis (LTEA) Assay for CYP4A11 using HepaRG (AID 2283486). An outline of the steps: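 Differentiated HepaRG cells, 48 h after plating, exposed in duplicate for 48 h to 8 half-log concentrations up to 100 uM in 0.5% DMSO in serum-free induction medium. CYP4A11 mRNA measured by TaqMan qRT-PCR, normalized to ACTB, GAPDH and POLR2A.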

Read-out in assay [11]: Cytochrome P450 3A4 (Homo sapiens) (UniProt P08684)
As to the kind of experiment: LTEA_HepaRG_CYP3A4: Life Technologies and Expression Analysis (LTEA) Assay for CYP3A4 using HepaRG (AID 2283487). In a few lines: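 Differentiated HepaRG cells, plated 48 h, then dosed 48 h in serum-free induction medium with 0.5% DMSO, 8 half-log concentrations up to 100 uM, duplicate. CYP3A4 mRNA by qRT-PCR, normalized to ACTB/GAPDH/POLR2A; bidirectional fit versus DMSO.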

Read-out in assay [12]: DNA damage-inducible transcript 3 (DDIT3), DDIT3 (gene 1649)
Put plainly: LTEA_HepaRG_DDIT3: Life Technologies and Expression Analysis (LTEA) Assay for DNA damage-inducible transcript 3 (DDIT3) using HepaRG (AID 2283488). An outline of the steps: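 HepaRG cells, 48 h after plating, exposed 48 h in serum-free induction medium to 8 half-log concentrations up to 100 uM in 0.5% DMSO, in duplicate. DDIT3 mRNA measured by TaqMan qRT-PCR, normalized to ACTB, GAPDH and POLR2A. Fitted bidirectionally against DMSO.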

Read-out in assay [13]: Pro-epidermal growth factor (Homo sapiens) (UniProt P01133)
Put plainly: LTEA_HepaRG_EGF: Life Technologies and Expression Analysis (LTEA) Assay for Epidermal growth factor (EGF) using HepaRG (AID 2283489). In a few lines:
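HepaRG cells (~100,000/well, 48 h pre-culture) exposed in duplicate for 48 h in serum-free induction medium to 8 half-log concentrations up to 100 uM in 0.5% DMSO. EGF mRNA by qRT-PCR, normalized to ACTB/GAPDH/POLR2A; bidirectional fit versus DMSO.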

Read-out in assay [14]: Early growth response protein 1 (EGR1) transcription factor, EGR1 (gene 1958)
Put plainly: LTEA_HepaRG_EGR1: Life Technologies and Expression Analysis (LTEA) Assay for Early growth response protein 1 (EGR1) transcription factor using HepaRG (AID 2283490). In a few lines:
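Read-out is EGR1 mRNA level by qRT-PCR, normalized to three housekeeping genes and analysed for gain or loss of signal against 0.5% DMSO. Source cells: human HepaRG, treated 48 h at up to 100 uM in half-log dilutions.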

Read-out in assay [15]: Ezrin (EZR), EZR (gene 7430)
Put plainly: LTEA_HepaRG_EZR: Life Technologies and Expression Analysis (LTEA) Assay for Ezrin (EZR) using HepaRG (AID 2283491). An outline of the steps:
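EZR transcript levels came from Fluidigm qRT-PCR and were normalized to three housekeeping genes after 48 h chemical exposure of HepaRG cells. Dosing used an 8-point half-log series with a 100 uM top concentration in 0.5% DMSO, tested in duplicate; both directions were fitted versus vehicle.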

Read-out in assay [16]: Cytochrome P450 3A7 (Homo sapiens) (UniProt P24462)
Put plainly: LTEA_HepaRG_CYP3A7: Life Technologies and Expression Analysis (LTEA) Assay for CYP3A7 using HepaRG (AID 2283492). In a few lines: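 Differentiated HepaRG cells in serum-free induction medium exposed 48 h in duplicate to 8-point half-log series from 100 uM top in 0.5% DMSO. CYP3A7 mRNA by qRT-PCR, normalized to ACTB/GAPDH/POLR2A, bidirectional fit versus DMSO.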

Read-out in assay [17]: CYP3A5 (gene 1577)
Put plainly: LTEA_HepaRG_CYP3A5: Life Technologies and Expression Analysis (LTEA) Assay for CYP3A5 using HepaRG (AID 2283493). An outline of the steps: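 HepaRG cells, plated 48 h then in serum-free induction medium, dosed in duplicate for 48 h with eight half-log concentrations up to 100 uM in 0.5% DMSO. Gene mRNA by Fluidigm TaqMan qRT-PCR, normalized to ACTB, GAPDH, POLR2A.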

Read-out in assay [18]: Fatty Acid-Binding Protein 1 (FABP1), FABP1 (gene 2168)
Put plainly: LTEA_HepaRG_FABP1: Life Technologies and Expression Analysis (LTEA) Assay for Fatty Acid-Binding Protein 1 (FABP1) using HepaRG (AID 2283494). An outline of the steps: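 HepaRG, 48 h post-plating switched to serum-free induction medium, then dosed 48 h (duplicate, 8 pts, ≤100 uM, 0.5% DMSO). RNA → Fluidigm TaqMan qRT-PCR, FABP1 normed to ACTB/GAPDH/POLR2A. Bidirectional curve fit vs DMSO.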

Read-out in assay [19]: CYP2E1 (gene 1571)
Put plainly: LTEA_HepaRG_CYP2E1: Life Technologies and Expression Analysis (LTEA) Assay for CYP2E1 using HepaRG (AID 2283485). In a few lines: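 HepaRG cells, plated 48 h, then exposed 48 h in serum-free induction medium to eight half-log concentrations from 100 uM in 0.5% DMSO, duplicate. CYP2E1 mRNA by qRT-PCR, normalized to ACTB/GAPDH/POLR2A; bidirectional fit versus DMSO.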

Each structure is given as a SMILES string. Calls of active or inactive are those of the source. How the source made its calls: active means hit-call score of the fitted dose curve at least 0.9, where 1 is the maximum; inactive means score below 0.9.

Chain of Cytochrome P450 2C19 (Homo sapiens) (P33261 whole entry, looked up): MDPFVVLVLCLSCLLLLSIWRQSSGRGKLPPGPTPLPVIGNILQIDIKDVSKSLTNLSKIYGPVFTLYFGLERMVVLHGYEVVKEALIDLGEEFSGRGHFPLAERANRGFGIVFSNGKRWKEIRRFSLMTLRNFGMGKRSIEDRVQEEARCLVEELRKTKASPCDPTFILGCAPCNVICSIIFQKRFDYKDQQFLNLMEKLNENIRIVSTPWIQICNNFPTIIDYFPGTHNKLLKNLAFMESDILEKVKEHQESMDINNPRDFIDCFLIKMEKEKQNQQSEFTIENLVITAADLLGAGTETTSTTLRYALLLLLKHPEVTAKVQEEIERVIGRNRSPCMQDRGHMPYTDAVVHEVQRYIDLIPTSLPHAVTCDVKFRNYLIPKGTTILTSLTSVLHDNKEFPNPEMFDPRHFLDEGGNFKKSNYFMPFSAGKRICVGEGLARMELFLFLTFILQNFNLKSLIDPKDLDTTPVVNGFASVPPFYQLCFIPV
Chain of Cytochrome P450 3A7 (Homo sapiens) (P24462 whole entry, looked up): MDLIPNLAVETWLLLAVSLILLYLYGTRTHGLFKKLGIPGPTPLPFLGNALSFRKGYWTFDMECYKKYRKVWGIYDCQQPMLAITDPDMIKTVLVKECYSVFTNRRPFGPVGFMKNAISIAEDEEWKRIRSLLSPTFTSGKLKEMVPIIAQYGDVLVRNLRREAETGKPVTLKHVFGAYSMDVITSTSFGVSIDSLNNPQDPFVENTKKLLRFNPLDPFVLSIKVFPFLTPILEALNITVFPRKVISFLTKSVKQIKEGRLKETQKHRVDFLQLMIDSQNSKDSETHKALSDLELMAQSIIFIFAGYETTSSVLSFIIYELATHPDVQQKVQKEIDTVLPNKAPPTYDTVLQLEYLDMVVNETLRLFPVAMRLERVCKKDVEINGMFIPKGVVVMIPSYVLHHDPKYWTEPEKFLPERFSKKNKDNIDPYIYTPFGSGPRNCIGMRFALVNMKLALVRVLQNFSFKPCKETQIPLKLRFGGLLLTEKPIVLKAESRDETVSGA
Chain of Cytochrome P450 3A4 (Homo sapiens) (P08684 whole entry, looked up): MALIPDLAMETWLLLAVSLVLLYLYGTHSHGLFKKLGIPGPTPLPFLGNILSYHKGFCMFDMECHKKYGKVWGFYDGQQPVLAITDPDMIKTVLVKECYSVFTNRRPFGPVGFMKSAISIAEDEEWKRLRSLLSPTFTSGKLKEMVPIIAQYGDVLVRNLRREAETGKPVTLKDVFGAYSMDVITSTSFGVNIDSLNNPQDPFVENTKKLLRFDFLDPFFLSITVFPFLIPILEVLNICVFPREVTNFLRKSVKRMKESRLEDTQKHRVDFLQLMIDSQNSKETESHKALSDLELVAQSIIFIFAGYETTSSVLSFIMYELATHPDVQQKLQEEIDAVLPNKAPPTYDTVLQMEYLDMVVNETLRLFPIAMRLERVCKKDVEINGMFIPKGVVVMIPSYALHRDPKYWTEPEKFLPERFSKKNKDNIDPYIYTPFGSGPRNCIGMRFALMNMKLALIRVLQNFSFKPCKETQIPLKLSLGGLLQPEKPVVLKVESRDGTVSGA
Chain of Apoptosis regulator Bcl-2 (Homo sapiens) (P10415 whole entry, looked up): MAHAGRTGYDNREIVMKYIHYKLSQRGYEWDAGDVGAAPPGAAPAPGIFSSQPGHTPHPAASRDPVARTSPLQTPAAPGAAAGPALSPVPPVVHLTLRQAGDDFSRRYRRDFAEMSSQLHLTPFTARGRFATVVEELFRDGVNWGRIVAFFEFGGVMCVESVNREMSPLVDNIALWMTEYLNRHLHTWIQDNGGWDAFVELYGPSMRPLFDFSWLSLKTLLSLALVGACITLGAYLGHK
Chain of Caspase-3 (Homo sapiens) (P42574 whole entry, looked up): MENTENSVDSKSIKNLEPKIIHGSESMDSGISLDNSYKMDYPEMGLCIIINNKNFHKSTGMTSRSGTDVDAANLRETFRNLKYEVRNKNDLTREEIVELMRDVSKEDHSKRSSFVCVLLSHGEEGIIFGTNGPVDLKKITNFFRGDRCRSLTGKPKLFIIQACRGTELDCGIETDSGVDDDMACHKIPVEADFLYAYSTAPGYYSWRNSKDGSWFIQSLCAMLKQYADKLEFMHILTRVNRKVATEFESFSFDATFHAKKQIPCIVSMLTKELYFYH

As a reminder, the AC50 is the midpoint of the concentration-response curve, whichever way the signal moves. As to `CCN(CC)C(=O)c1cc(S(=O)(=O)Cc2ccccc2)c(N2CCC(c3ccccc3)CC2)cc1N(CC)CCN(C)C`, the outcome in assay [1], in [2], in assay [13], in assay [15] and in assay [18] was inactive. For the same molecule, the AC50 is 30.6 µM (active) in assay [3]; 6.01 µM (active) in assay [4]; 30.8 µM (active) in [5]; 5.04 µM (active) in assay [6]; 4.25 µM (active) in assay [7]; 4.92 µM (active) in [8]. In addition, the concentration at half-maximal activity (AC50) in [9] was 5.05 µM (active); in assay [10] it was 30.5 µM (active); in [11], 34.7 µM (active); in [12], 22.9 µM (active); in assay [14] it was 28.8 µM (active); in assay [16], 1.9 µM (active). The AC50 in [17] was 32.2 µM (active).

Consider `CCCCOC(=O)c1ccc(O)cc1`, for which the outcome in assay [1], in assay [2], in assay [3], in assay [4], in assay [5] and in assay [6] was inactive. In addition, the molecule was called inactive in assay [7], in [8], in assay [9], in assay [19], in [10] and in assay [11]. Further, the outcome in assay [12], in assay [13], in assay [15], in [16], in assay [17] and in assay [18] was inactive.

With `O=c1ccc2ccccc2o1`, the molecule was called inactive in assay [1], in [2], in [3], in assay [4], in [5] and in [7]. The molecule was called inactive in assay [8], in assay [9], in assay [10], in [11], in [12] and in [13]. Further, the outcome in [14], in assay [15] and in assay [17] was inactive. Besides, the figures for the half-maximal activity concentration (AC50) in assay [6], in assay [19] and in assay [18] were 40.3 µM (active), 50 µM (active) and 36.8 µM (active), respectively.

`O=C(O)c1ccccc1C(=O)OCc1ccccc1`: the outcome in [1], in assay [2], in assay [3], in assay [4], in [6] and in [7] was inactive. Moreover, the call in [8], in assay [9], in assay [11], in assay [12], in assay [13] and in assay [14] was inactive. For the same molecule, the result in [15], in assay [16] and in assay [17] was inactive. In addition, the AC50 in [10] is 26.2 µM (active); in [18], 28.1 µM (active).

In the case of `COc1ccc2cc(S(=O)(=O)N[C@H](CC(=O)N[C@H](Cc3ccc(CN4[C@H](C)CCC[C@@H]4C)cc3)C(=O)N(C)C(C)C)c3ccc4c(c3)OCO4)ccc2c1`, the molecule was called inactive in assay [1], in assay [8], in [13] and in [15]. Further, the AC50 in assay [2] is 21.6 µM (active); in [3] it was 19.4 µM (active); in [4] it was 7.93 µM (active); in [6] it was 11.5 µM (active); in [7], 23.7 µM (active); in [9], 11.9 µM (active). For the same molecule, the AC50 in assay [19] was 29.7 µM (active); in assay [10], 20.7 µM (active); in assay [11], 24 µM (active); in assay [12], 20.4 µM (active); in assay [14], 33.3 µM (active); in [17] it was 22.1 µM (active). In addition, the AC50 in [18] is 12.1 µM (active).

As for `Cc1ncc(CO)c(CO)c1O`, the result in assay [1], in assay [2], in assay [3], in assay [4], in [6] and in assay [7] was inactive. Moreover, the result in assay [8], in assay [9], in assay [10], in [11], in assay [12] and in assay [13] was inactive. For the same molecule, the molecule was called inactive in assay [14], in assay [15], in assay [17] and in assay [18].

Values taken from PubChem BioAssay (EPA / NIEHS).
